What all share (assay): DAPPL (digital affinity profiling via proximity ligation, sequencing); 10 mM Tris-HCl pH 7.5, 50 mM NaCl, 1 mM DTT, 4% glycerol, room temperature, 30 min; GST-TFs on glutathione beads, 16-mer random dsDNA library, 0.1% formaldehyde crosslink after washing; high values mean tight binding
One assay addresses T1, FLI1 (Homo sapiens, UniProt Q01543 1-452).
T1 sequence: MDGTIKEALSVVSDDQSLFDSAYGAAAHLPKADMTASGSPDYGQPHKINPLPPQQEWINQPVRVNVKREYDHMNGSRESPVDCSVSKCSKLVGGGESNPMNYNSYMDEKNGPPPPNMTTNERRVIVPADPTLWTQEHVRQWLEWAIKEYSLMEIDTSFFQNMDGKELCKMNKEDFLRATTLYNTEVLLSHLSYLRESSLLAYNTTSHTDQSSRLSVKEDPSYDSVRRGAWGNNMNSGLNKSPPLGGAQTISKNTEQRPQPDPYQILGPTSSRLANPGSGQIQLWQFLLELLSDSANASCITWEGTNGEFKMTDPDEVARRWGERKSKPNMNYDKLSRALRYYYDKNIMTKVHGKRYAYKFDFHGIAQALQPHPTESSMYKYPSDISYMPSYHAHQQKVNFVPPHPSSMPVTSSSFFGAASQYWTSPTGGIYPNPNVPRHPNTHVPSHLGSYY
The note with it: protein: recombinant; tags: N-terminal GST; dsDNA, one strand shown. The method, boiled down:
(§1)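 Sequencing on an Illumina NextSeq500 followed washing, crosslinking with 0.1% formaldehyde, proximity ligation (BsaI/T4 ligase, 1 h, 37 °C) and PCR amplification of pools that had been incubated for 30 min at room temperature with 200 nmole of a random double-stranded 16-mer DNA library in Tris/NaCl/DTT/glycerol buffer. Each pool held DNA-barcoded human transcription factors, expressed in yeast as GST fusions and captured on glutathione beads, plus a tag-only sample. Binding signal is a hexamer's read frequency for a factor divided by its frequency in the tag-only sample.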

The target in a further assay is T2, ELK1 (Homo sapiens, UniProt P19419 1-428).
T2 sequence: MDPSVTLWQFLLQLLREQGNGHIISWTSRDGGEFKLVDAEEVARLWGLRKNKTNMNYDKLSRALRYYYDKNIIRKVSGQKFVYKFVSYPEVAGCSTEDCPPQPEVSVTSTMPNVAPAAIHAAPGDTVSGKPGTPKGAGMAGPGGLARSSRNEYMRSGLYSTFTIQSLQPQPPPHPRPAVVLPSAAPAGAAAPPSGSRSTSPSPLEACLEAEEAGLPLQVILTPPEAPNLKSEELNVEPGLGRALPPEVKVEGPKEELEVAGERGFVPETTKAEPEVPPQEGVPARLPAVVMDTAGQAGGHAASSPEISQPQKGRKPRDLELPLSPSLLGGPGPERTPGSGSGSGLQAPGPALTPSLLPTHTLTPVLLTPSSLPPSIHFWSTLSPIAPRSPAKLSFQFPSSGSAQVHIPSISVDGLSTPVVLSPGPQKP
The note with it: protein: recombinant; tags: N-terminal GST; dsDNA, one strand shown. In outline:
as §1

The target of the next assay is T3, GABPA (Homo sapiens, UniProt Q06546 1-454).
T3 sequence: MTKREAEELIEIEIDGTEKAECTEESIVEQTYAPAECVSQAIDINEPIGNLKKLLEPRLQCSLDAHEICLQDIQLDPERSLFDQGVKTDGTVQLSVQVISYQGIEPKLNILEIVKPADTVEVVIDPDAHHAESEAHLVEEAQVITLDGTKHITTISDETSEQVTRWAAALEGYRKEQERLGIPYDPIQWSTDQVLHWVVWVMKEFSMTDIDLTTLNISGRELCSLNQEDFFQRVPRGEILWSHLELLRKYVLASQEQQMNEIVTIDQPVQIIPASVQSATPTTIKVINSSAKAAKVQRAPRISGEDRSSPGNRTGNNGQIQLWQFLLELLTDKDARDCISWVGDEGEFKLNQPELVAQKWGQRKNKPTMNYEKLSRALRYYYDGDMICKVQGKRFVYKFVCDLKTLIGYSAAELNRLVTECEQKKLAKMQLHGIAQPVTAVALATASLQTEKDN
Conditions: protein: recombinant; tags: N-terminal GST; dsDNA, one strand shown. The method, boiled down:
as §1

In another assay the target is T4, ERG (Homo sapiens, UniProt P11308 1-479).
T4 sequence: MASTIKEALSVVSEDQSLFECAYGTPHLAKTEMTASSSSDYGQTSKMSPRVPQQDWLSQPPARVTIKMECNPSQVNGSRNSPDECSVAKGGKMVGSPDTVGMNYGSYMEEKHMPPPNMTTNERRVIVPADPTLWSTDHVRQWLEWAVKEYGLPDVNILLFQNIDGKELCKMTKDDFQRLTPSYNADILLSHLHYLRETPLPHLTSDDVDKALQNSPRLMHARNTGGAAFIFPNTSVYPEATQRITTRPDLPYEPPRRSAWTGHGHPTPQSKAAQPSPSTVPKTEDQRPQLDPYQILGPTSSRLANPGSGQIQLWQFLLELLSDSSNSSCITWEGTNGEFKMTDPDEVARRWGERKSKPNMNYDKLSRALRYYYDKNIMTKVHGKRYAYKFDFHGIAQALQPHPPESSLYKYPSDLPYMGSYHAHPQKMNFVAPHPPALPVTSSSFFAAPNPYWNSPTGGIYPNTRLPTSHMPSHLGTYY
Conditions: protein: recombinant; tags: N-terminal GST; dsDNA, one strand shown. In outline:
as §1

For another assay, the target named is ELF1 (Homo sapiens, UniProt P32519 1-619). The note with it: protein: recombinant; tags: N-terminal GST; dsDNA, one strand shown. The method, boiled down:
as §1

The next assay deals with T5, EHF (Homo sapiens, UniProt Q9NZC4 1-300).
T5 sequence: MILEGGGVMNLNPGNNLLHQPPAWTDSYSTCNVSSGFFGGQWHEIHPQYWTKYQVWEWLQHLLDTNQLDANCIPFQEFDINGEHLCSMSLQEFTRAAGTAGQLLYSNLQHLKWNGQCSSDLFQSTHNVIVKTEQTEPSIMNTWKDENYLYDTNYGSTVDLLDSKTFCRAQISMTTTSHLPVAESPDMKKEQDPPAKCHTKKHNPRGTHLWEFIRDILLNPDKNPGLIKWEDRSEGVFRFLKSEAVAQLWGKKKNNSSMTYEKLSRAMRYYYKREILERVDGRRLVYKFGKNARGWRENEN
Conditions: protein: recombinant; tags: N-terminal GST; dsDNA, one strand shown. The method, boiled down: as §1

The target of a further assay is SPI1 (Homo sapiens, UniProt P17947 1-270). The note with it: protein: recombinant; tags: N-terminal GST; dsDNA, one strand shown. The method, boiled down:
as §1

Another assay addresses SPIB (Homo sapiens, UniProt Q01892 1-262). Conditions: protein: recombinant; tags: N-terminal GST; dsDNA, one strand shown. The method, boiled down: as §1
A further assay deals with T6, ELK3 (Homo sapiens, UniProt P41970 1-407).
T6 sequence: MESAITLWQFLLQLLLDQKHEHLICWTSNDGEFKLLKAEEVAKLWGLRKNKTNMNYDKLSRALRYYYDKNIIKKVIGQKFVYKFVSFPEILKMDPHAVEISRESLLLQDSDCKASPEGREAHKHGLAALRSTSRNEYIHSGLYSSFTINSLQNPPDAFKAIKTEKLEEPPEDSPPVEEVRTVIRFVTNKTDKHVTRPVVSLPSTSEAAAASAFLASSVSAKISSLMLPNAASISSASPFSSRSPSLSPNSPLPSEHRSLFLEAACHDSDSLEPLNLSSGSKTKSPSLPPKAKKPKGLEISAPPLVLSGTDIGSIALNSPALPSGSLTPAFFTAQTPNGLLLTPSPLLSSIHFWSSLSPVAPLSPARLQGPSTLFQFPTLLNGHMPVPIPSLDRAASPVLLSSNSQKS
The note with it: protein: recombinant; tags: N-terminal GST; dsDNA, one strand shown. In outline: as §1

A further assay deals with T7, FEV (Homo sapiens, UniProt Q99581 1-238).
T7 sequence: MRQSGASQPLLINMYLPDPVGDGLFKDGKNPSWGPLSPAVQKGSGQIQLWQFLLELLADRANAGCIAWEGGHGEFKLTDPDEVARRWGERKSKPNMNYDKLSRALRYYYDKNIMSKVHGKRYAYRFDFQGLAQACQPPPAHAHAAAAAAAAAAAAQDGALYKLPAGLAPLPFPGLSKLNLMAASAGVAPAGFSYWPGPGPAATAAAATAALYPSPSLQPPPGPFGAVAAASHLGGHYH
Conditions: protein: recombinant; tags: N-terminal GST; dsDNA, one strand shown. In outline: as §1

The target in another assay is ETV5 (Homo sapiens, UniProt P41161 1-510). Conditions: protein: recombinant; tags: N-terminal GST; dsDNA, one strand shown. In outline:
as §1

The next assay deals with HSF1 (Homo sapiens, UniProt Q00613 1-529). Conditions: protein: recombinant; tags: N-terminal GST; chain copies: 3; dsDNA, one strand shown. In outline: as §1
Chain of HSF1 (Q00613 whole entry): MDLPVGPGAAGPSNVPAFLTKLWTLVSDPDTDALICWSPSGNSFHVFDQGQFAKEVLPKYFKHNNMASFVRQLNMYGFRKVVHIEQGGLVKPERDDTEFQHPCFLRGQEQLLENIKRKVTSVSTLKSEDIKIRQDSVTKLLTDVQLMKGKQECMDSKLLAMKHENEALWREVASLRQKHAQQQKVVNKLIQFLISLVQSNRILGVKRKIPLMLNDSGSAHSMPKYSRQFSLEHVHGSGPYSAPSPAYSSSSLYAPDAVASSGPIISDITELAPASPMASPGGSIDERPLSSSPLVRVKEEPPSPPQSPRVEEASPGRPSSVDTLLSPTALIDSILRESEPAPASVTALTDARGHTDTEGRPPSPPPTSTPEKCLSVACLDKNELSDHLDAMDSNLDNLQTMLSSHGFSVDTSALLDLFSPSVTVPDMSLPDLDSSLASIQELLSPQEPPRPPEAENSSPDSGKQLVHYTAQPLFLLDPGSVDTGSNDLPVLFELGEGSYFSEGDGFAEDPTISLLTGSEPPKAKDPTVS
In a further assay the target is T8, SPIC (Homo sapiens, UniProt Q8N5J4 1-248).
T8 sequence: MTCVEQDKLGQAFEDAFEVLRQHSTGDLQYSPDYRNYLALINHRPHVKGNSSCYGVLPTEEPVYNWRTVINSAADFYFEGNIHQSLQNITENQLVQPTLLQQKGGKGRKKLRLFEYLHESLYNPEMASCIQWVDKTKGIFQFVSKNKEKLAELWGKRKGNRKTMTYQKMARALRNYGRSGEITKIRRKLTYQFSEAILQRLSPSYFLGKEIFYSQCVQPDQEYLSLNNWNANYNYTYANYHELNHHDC
Conditions: protein: recombinant; tags: N-terminal GST; dsDNA, one strand shown. In outline: as §1

A further assay addresses ELF4 (Homo sapiens, UniProt Q99607 1-663). The note with it: protein: recombinant; tags: N-terminal GST; dsDNA, one strand shown. The method, boiled down: as §1
The target in the next assay is T9, ELK4 (Homo sapiens, UniProt P28324-2 1-405).
T9 sequence: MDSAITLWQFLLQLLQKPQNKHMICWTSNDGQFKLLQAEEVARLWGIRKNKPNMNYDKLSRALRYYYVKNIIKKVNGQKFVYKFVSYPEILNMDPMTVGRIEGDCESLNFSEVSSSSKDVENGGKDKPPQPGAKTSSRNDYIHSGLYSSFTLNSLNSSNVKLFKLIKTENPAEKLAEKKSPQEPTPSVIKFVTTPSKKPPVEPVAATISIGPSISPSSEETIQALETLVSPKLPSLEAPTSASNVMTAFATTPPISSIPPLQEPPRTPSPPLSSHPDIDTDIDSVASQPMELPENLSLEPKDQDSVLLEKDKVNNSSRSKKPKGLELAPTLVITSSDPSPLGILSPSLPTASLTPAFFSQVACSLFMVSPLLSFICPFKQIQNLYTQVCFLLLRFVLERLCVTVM
The note with it: protein: recombinant; tags: N-terminal GST; dsDNA, one strand shown. In outline: as §1

Another assay concerns the target T10, ETV2 (Homo sapiens, UniProt O00321 1-342).
T10 sequence: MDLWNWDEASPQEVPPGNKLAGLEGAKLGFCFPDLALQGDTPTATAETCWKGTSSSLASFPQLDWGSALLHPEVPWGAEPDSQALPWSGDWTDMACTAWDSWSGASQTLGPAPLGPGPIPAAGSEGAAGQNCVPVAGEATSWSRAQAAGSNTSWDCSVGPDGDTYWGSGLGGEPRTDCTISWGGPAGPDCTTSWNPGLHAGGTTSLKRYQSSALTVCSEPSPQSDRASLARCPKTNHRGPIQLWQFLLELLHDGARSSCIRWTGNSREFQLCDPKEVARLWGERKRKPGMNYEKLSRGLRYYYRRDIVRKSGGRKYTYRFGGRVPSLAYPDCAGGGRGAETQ
Conditions: protein: recombinant; tags: N-terminal GST; dsDNA, one strand shown. The method, boiled down: as §1

Another assay concerns the target T11, ELF3 (Homo sapiens, UniProt P78545 1-371).
T11 sequence: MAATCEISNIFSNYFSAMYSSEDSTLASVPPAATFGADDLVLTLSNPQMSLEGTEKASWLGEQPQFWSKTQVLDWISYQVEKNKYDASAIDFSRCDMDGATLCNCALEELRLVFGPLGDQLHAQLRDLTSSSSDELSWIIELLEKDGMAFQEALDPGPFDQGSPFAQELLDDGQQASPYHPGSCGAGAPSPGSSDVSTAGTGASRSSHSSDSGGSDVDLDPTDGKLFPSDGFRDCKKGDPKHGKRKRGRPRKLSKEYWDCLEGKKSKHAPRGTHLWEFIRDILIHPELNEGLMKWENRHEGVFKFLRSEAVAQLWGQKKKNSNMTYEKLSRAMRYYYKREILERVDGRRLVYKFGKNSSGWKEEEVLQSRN
The note with it: protein: recombinant; tags: N-terminal GST; dsDNA, one strand shown. In outline: as §1

The next assay deals with CRX (Homo sapiens, UniProt O43186 1-299). Conditions: protein: recombinant; tags: N-terminal GST; dsDNA, one strand shown. The method, boiled down:
as §1

Our source for the binding signal values is PMC7862700, “An all-to-all approach to the identification of sequence-specific readers for epigenetic DNA modifications on cytosine”.

Chain of ELF1 (P32519 whole entry): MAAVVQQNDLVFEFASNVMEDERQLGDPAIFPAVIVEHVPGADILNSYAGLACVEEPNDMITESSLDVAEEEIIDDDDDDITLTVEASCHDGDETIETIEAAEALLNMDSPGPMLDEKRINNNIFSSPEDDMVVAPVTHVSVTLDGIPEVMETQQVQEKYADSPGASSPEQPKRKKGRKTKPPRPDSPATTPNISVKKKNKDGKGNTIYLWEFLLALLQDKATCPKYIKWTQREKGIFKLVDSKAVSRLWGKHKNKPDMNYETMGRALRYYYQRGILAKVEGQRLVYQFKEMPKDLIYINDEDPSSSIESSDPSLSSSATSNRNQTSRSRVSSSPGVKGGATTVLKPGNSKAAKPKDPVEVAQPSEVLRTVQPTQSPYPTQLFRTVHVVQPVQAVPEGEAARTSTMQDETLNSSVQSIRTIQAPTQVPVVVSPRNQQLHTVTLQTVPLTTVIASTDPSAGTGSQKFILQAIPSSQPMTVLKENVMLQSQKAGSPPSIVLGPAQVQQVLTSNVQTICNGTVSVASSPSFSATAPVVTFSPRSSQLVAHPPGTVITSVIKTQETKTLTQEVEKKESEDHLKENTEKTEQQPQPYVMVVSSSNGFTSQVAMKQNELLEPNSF
Chain of ELF4 (Q99607 whole entry): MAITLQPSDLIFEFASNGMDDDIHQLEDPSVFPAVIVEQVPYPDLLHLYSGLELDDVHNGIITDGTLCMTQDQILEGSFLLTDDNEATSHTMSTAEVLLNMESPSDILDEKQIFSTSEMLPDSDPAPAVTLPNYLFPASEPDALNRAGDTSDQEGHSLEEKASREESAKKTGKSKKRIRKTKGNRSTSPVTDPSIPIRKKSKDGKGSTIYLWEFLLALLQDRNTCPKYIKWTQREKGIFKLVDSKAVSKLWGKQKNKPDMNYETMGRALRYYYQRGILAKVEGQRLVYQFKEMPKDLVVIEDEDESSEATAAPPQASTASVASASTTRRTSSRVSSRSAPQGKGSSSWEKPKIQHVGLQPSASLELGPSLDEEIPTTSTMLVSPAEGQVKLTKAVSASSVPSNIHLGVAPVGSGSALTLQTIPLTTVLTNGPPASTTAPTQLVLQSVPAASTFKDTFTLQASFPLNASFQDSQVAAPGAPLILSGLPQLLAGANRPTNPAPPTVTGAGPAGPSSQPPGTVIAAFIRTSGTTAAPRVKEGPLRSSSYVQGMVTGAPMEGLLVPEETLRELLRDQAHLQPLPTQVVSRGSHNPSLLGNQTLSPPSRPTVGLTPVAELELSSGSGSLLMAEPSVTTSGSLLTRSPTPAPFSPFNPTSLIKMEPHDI
Chain of CRX (O43186 whole entry): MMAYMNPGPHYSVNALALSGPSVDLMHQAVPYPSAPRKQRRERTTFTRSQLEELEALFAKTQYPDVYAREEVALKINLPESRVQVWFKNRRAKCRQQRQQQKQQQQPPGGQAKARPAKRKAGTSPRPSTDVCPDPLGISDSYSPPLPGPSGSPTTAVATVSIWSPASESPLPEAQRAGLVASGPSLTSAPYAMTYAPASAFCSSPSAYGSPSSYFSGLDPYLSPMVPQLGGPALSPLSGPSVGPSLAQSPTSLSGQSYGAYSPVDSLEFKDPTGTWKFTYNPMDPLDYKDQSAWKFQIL
Chain of SPIB (Q01892 whole entry): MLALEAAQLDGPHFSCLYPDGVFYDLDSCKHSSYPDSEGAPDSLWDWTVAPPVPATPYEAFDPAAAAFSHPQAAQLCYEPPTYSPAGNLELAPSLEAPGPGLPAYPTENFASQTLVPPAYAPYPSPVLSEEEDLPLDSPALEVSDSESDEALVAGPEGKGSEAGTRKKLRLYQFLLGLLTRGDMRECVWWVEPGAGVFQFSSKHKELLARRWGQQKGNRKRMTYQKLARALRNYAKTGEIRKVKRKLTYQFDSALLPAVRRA
Chain of ETV5 (P41161 whole entry): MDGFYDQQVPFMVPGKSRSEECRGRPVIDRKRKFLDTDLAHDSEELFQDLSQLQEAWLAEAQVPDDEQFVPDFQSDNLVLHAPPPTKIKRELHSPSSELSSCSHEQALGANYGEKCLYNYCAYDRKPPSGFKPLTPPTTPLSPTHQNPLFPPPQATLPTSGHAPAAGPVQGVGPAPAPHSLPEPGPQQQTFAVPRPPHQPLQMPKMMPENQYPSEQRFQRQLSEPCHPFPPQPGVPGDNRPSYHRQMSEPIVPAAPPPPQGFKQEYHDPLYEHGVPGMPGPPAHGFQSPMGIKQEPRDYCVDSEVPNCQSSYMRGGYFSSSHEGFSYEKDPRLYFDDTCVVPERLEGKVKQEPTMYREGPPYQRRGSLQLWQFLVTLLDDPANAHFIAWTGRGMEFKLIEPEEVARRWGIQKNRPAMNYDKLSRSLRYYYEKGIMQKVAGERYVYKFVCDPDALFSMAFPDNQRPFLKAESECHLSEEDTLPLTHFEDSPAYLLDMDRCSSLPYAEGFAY

As to TGATAT, the binding signal in the assay with FLI1 was 1.13 fold enrichment (6-mer frequency, TF over GST control); with ELK1 it was 1.11 fold enrichment (6-mer frequency, TF over GST control); with GABPA it was 1.15 fold enrichment (6-mer frequency, TF over GST control); with ERG it was 1.12 fold enrichment (6-mer frequency, TF over GST control); with ELF1 it was 1.11 fold enrichment (6-mer frequency, TF over GST control); in the assay with EHF, 1.08 fold enrichment (6-mer frequency, TF over GST control). In addition, the binding signal in the assay with SPI1 is 1.08 fold enrichment (6-mer frequency, TF over GST control); in the assay with SPIB, 1.05 fold enrichment (6-mer frequency, TF over GST control); with ELK3, 1 fold enrichment (6-mer frequency, TF over GST control); with FEV, 1.07 fold enrichment (6-mer frequency, TF over GST control); in the assay with ETV5 it was 1.1 fold enrichment (6-mer frequency, TF over GST control); with HSF1, 1.01 fold enrichment (6-mer frequency, TF over GST control). Further, the binding signal in the assay with SPIC was 1.05 fold enrichment (6-mer frequency, TF over GST control); with ELF4, 1.12 fold enrichment (6-mer frequency, TF over GST control); in the assay with ELK4, 1.14 fold enrichment (6-mer frequency, TF over GST control); with ETV2, 1.21 fold enrichment (6-mer frequency, TF over GST control); with ELF3 it was 1.04 fold enrichment (6-mer frequency, TF over GST control); with CRX, 1.08 fold enrichment (6-mer frequency, TF over GST control).
